# Many of the other results were omitted from the sample, so hits are more common in it than they were.
# LmPK inh – blocks Leishmania mexicana pyruvate kinase activity. Q27686. purified LmPK, Kinase-Glo ATP luminescence, 1 h. Potency, µM (series often up to 57.5 µM), hits mostly inhibitors. AID 1721. actives 0.37% (n = 290,000)
#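 Purified LmPK (0.1 nM) converted ADP (0.1 mM) to ATP with PEP (0.5 mM) in imidazole buffer pH 7.2 with KCl and MgCl2, 1 h at room temperature. ATP was read by Kinase-Glo luminescence; data normalized to uninhibited and no-enzyme controls.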
# FBPA Giardia inh – Giardia lamblia aldolase inhibition; A8B2U2; actives 0.71% (n = 290,000); AID 2451; purified Giardia FBPA; Potency, µM (series often up to 59.6 µM), actives largely listed as inhibitors; also: nearly all actives have a fitted effect of over 55% in size
# Target sequence (A8B2U2 whole entry, looked up): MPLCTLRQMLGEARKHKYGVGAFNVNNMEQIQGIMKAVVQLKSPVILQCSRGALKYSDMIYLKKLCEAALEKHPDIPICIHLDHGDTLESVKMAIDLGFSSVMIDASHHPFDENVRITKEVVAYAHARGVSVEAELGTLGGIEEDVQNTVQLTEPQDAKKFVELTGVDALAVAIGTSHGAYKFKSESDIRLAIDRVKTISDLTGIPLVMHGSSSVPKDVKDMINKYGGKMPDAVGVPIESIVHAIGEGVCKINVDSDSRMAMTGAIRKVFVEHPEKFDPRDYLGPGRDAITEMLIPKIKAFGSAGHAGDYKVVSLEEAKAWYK
#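 40 nM FBPA preincubated 10 min at RT with compound (up to 57.5 uM final), then substrate plus GAPDH/TPI/NAD/arsenate coupling and diaphorase/resazurin added. Fluorescence read after 20 min at RT, 525/598 nm.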
# Sm TGR block – S. mansoni TGR enzyme inhibition; purified TGR, DTNB reduction, TNB absorbance 405 nm; Potency, µM (titrated, usually from 114 µM), hits mostly inhibitors; actives 3% (n = 360,000); also: nearly all actives have a fitted effect of over 60% in size
#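 Kinetic colorimetric format: TGR-catalysed, NADPH-driven DTNB reduction monitored via TNB absorbance. Enzyme dispensed at 20 nM; compound exposure 15 min at room temperature before reaction start.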
# CHX counter – affects cycloheximide protein synthesis inhibition readout, counter-screen; max response, %; cell reporter, cycloheximide protein synthesis inhibition counterscreen; actives 12% (n = 300,000); in the data active = max response mostly above about 13%, no sharp cut-off; inactive = mostly below about 14%; also: read at 38.3 µM for the half of the compounds with a filed dose
# TbPYK inhibitor – inhibitors of Trypanosoma brucei pyruvate kinase; Q57TT1; TbPYK enzyme, Kinase-Glo Plus ATP luminescence, 45 min; Potency, µM (highest dose often 76.8 µM), most hits filed as inhibitors; actives 0.12% (n = 410,000); AID 624173; also: nearly all actives have a fitted effect of over 50% in size
#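 ADP (130 uM final) triggers the TbPYK reaction after compound addition; incubation is 45 min at room temperature. Kinase-Glo Plus is then added and luminescence imaged. Normalized data are fitted to concentration-effect curves.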
# Shiga toxin inh – inhibitors of Shiga toxin in Vero cells | Vero cells, Shiga toxin protein synthesis inhibition reporter | inhibition, % at 38.7 µM | actives 9.2% (n = 290,000) | AID 2315; in the data active = inhibition mostly above about 28%, no sharp cut-off; inactive = mostly below about 43%
# A number is an active result; 0 = inactive; ? = inconclusive; - = not tested or not shown. Unless noted, calls follow the shape of the dose curve; as a rule, active = well fitted curve in the direction sought with a large enough effect; inconclusive = small, poorly fitted or top-dose-only effect, or another doubt; inactive = no such curve, though single readings can be large; an effect the other way counts as inactive or inconclusive.
SMILES,LmPK inh,FBPA Giardia inh,Sm TGR block,CHX counter,TbPYK inhibitor,Shiga toxin inh
Cn1nc(C(=O)NCC(=O)Nc2ccc(F)c(F)c2F)c2ccccc2c1=O,-,-,0,-,0,-
COc1ccc([C@H]2N[C@]3(CCCN(Cc4ccc(F)cc4)C3=O)[C@H]3C(=O)N(C)C(=O)[C@@H]23)cc1,-,-,-,-,0,-
COc1ccccc1OCCSc1nc2ccccc2n1CC(O)CO (stereo not drawn),0,0,0,13,0,0
Cc1noc(C)c1-c1nc(N(C)C)c2ccccc2n1,-,0,-,-,-,-
Cc1ccccc1S(=O)Cc1ccc(C(=O)NC2CCCCCC2)o1 (stereo not drawn),-,-,0,-,0,-
O=C(Cn1cc(COc2ccc3ccc(=O)oc3c2)nn1)c1ccc(O)cc1,-,-,-,-,0,-
COc1ccc(N=c2oc3c(OC)cccc3cc2C(=O)NCc2ccco2)c(OC)c1,0,0,0,23,0,0
COc1ccc(C(=O)N2CCn3c2nc2ccccc23)cc1,0,0,0,0,0,0
COc1ccc2c(c1)C(=O)[C@@H](OC(=O)N[C@H]1CCCc3ccccc31)[C@H](c1ccc(OC)c(Br)c1)O2,-,0,-,-,-,-
Cc1cc(C)cc(NC(=O)CCc2c(C)nn(-c3ccc(N4CCCCC4)nn3)c2C)c1,0,0,0,48,0,51
O=[N+]([O-])c1ccc(N/N=C/c2cccnc2)cc1,0,0,0,32.6,0,41.3
CNC(=O)N(C1=NCC(C)(C)S1)c1ccc(F)c(Cl)c1,0,0,0,0,0,0
Cc1ccc(NC(=O)c2sc3ncnc(N(C)C4CCCCC4)c3c2C)cc1,-,-,0,-,0,-
COCCN(C(=O)c1cccc(OC)c1)c1nnc(-c2ccncc2)s1,0,0,0,0,0,0
O=C(Nc1cc(F)c(Br)cc1F)c1ccc(Cl)cc1,0,0,0,34,0,111
Cc1cccc(CSCC(=O)N2CCN(S(=O)(=O)c3ccccc3C#N)CC2)c1,-,-,-,-,0,-
CN1C(=O)/C(=C/C=C2\SCCN2C)N(C)C1=S,0,0,0,49,0,121
Cc1cccc(C)c1NC(=O)CNC(=O)c1ccc2nc[nH]c2c1,-,-,0,-,0,-
COc1ccc(NC(=O)C(=O)NNC(=O)c2cccs2)cc1,0,0,0,15,0,0
CCOC(=O)c1ccc(NC(=O)N2CCCCC2)cc1,0,0,0,41,0,78
COc1cc(-n2c(C)nc3cccnc32)c(Cl)cc1C(=O)O,0,0,0,20,0,0
O=C(Nc1cccc(NC(=O)c2cccs2)c1)c1ccc([N+](=O)[O-])o1,0,0,?,13,0,0
Cc1ccc(C2CCN(C(=O)Nc3ccc(Cl)cc3)C2)cc1 (stereo not drawn),-,-,0,-,0,-
Oc1ccc(-c2csc(-c3c[nH]c4ccccc34)n2)c(O)c1,0,0,0,70.0,0,60.0
CC(=O)N1CCc2c(sc3c2c(=O)n(CCc2ccccc2)c(=O)n3Cc2ccccc2C)C1,-,-,0,-,0,-
SMILES,LmPK inh,FBPA Giardia inh,Sm TGR block,CHX counter,TbPYK inhibitor,Shiga toxin inh
COc1ccccc1C(=O)Nc1nnc(SCC(=O)NC2CCCC2)s1,0,-,0,63,0,166
CC(=O)c1c(CC(=O)O)[nH]n(-c2nc3ccccc3s2)c1=O,?,0,0,0,0,0
CCOc1ccc2nc(NC(=O)CSc3nc(SC)ns3)sc2c1,0,0,0,55,0,70
O=C1C(=C2CCCCC2)SC(=S)N1Cc1ccco1,0,0,20µM,0,0,0
COc1cc(OC)cc(C(=O)NC(C(=O)NNC(=O)c2ccc(C)cc2)C(C)C)c1 (stereo not drawn),-,-,0,-,0,-
NC(=O)COc1ccc2oc(=O)cc(-c3cc4ccccc4o3)c2c1,0,0,0,0,0,0
CCc1ccc(-c2nc(CSCC(=O)NCc3ccco3)c(C)o2)cc1,0,0,28.2µM,0,0,0
CCOC(=O)[C@@H]1[C@H]2COc3ccccc3[C@H]2N2C(=O)N(c3ccc(Cl)cc3)C(=O)[C@]12C,0,0,0,0,0,0
Clc1cncc(Cl)c1N/N=C/c1ccccc1,0,0,0,29,0,48
CCCCn1c(N)c(N(CCOC)C(=O)CCC2CCCCC2)c(=O)[nH]c1=O,-,-,0,-,0,-
Cc1cccc(/C=C/C(=O)c2ccc(NC3=NCCCS3)cc2)c1,0,0,0,26.4,0,0
O=C(NCCc1nc2ccccc2n1Cc1ccc(Cl)cc1Cl)c1ccco1,-,-,0,-,0,-
